According to PubChem BioAssay (Tox21):
Active and inactive are the calls of the source. Calls follow the shape of the dose curve; as a rule, active = well fitted activation curve with a large enough effect in the repeat runs; inconclusive = weak or mixed curves; inactive = flat fitted curve, though single readings scatter.

experiment: A CellTox Green Cytotoxicity Assay to monitor cytotoxicity in HEK293 cells - 0 hour (AID 1224869); settings: CellTox Green fluorescence; series mostly up to 76.8 µM; also: nearly all actives have a fitted effect of over 50% in size
From the text: National Center for Advancing Translational Sciences [NCATS]
NIH Chemical Genomics Center [NCGC]
U.S. Environmental Protection Agency [EPA]
National Institutes of Environmental Health Sciences [NIEHS]
National Toxicology Program [NTP]
Cell-based models are critical for drug discovery. Determining the natural cytotoxic effects resulting from test compounds is an essential research activity. A CellTox Green Cytotoxicity Assay to monitor cytotoxicity in real time of continues cell culture during 40 hours of the compound treatment was used to screen Tox21 10K library compounds in Hek293 cells. CellTox Green Cytotoxicity Assay is a nonlytic, homogeneous, biofluorescent method to measure cytotoxicity in cell culture after experimental manipulation. The assay system uses a proprietary asymmetric cyanine dye that is excluded from viable cells but preferentially stains the dead cell's DNA. […] Viable cells produce no appreciable increases in fluorescence. Therefore, the fluorescence signal produced by the binding interaction with dead cell DNA is proportional to cytotoxicity.
The mixture of Hek293 cell suspension and reagents were dispensed at 600cells/6 ul/well in 1536-well tissue culture treated black solid bottom plates using a Multidrop dispenser. After the assay plates were incubated at a 37 C/5% CO2 incubator for 5 hours, 23 nL of compounds dissolved in DMSO, positive and negative controls was transferred to the assay plate by a pintool work station. The plates were incubated at 37 C for 40 hours. The fluorescence intensity were measured at 0h, 8h, 16h, 24h, 32h and 40h time points using ViewLux plate reader during compound treatment.

SMILES | outcome
Cc1ccc2oc(=O)ccc2c1 | inactive
CCCCCCCCCCCCOCCO | inactive
CC1=CC(=O)NS(=O)(=O)O1 | inactive
OC[C@H]1O[C@@](CO)(O[C@H]2O[C@H](CO)[C@@H](O)[C@H](O)[C@H]2O)[C@@H](O)[C@@H]1O | inactive
CN(C)CCC(c1ccccc1)c1ccccn1 (stereo not given) | inactive
CC(C)c1ccc(S(=O)(=O)O)cc1 | inactive
CC(c1cc2ccccc2s1)N(O)C(N)=O (stereo not given) | inactive
O=C=NCCCCCCN=C=O | inactive
C=C(C)C(=O)O[C@H]1C[C@@H]2CC[C@@]1(C)C2(C)C | inactive
O=C(CC(C(=O)OC1CCCCC1)S(=O)(=O)O)OC1CCCCC1 (stereo not given) | inactive
CCc1cccc(C)c1N | inactive
Cc1cccc(O)c1 | inactive
CCCCN(CCCC)CCCC | inactive
CCCCCC1=CCCC1=O | inactive
O=[N+]([O-])c1ccc(/C=C/c2ccc([N+](=O)[O-])cc2S(=O)(=O)O)c(S(=O)(=O)O)c1 | inactive
O=C(O)CCCCCCCCCCC(=O)O | inactive
COCCCOc1ccnc(CS(=O)c2nc3ccccc3[nH]2)c1C (stereo not given) | inactive
C#C[C@]1(O)CC[C@H]2[C@@H]3CCC4=CC(=O)CC[C@@H]4[C@H]3CC[C@@]21C | inactive
C[C@H]1C[C@H]2[C@@H]3CCC4=CC(=O)C=C[C@]4(C)[C@@]3(F)[C@@H](O)C[C@]2(C)[C@@]1(O)C(=O)CO | inactive
c1c[nH]cn1 | inactive

SMILES | outcome
c1ccc2scnc2c1 | inactive
CCCCCCCCC/C=C/CC1CC(=O)OC1=O (stereo not given) | inactive
CCC(O)OC(O)CC (stereo not given) | inactive
CCCCCC(N)=O | inactive
ON=C1CCCCC1 | inactive
CC(C)CC(=O)CC(C)C | inactive
Nc1ccccc1[N+](=O)[O-] | inactive
OCCOCCOCCO | inactive
CCCCCCCCCCCCc1ccccc1 | inactive
O=c1[nH]nnc2ccccc12 | inactive
Cc1occc(=O)c1O | inactive
CCCCC(CC)COC(=O)CS (stereo not given) | inactive
CC1=C(C)S(=O)(=O)CCS1(=O)=O | inactive
Nc1cc([N+](=O)[O-])ccc1O | inactive
CC1=CCC2CC1C2(C)C (stereo not given) | inactive
N[C@@H](Cc1cc(I)c(Oc2cc(I)c(O)c(I)c2)c(I)c1)C(=O)O | inactive
CN(C)CCC(c1ccc(Cl)cc1)c1ccccn1 (stereo not given) | inactive
O=C(O)c1ccc2c(c1)C(=O)OC2=O | inactive
OCC(CO)(CBr)CBr | inactive
O=S(=O)(O)c1ccc2ccccc2c1 | inactive
